Measurements from PMC5540273 (PLoS ONE, 2017).

Key:
Details in all cases: concentration: 1 μM, replicates: in singlicate; n = 1
[1] = tested on: SGK3
[2] = tested on: SGK
[3] = tested on: SIK2
[4] = tested on: SIK
[5] = tested on: SLK
[6] = tested on: T1, SNARK
T1 construct: gene NUAK2

[7] = tested on: SNRK
[8] = tested on: SRC
[9] = tested on: SRMS
[10] = tested on: SRPK1
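Further: KINOMEscan kinase panel screen.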

SMILES	%Inh [1] [%]	%Inh [2] [%]	%Inh [3] [%]	%Inh [4] [%]	%Inh [5] [%]	%Inh [6] [%]	%Inh [7] [%]	%Inh [8] [%]	%Inh [9] [%]	%Inh [10] [%]
COc1ccc(CSc2nnc(-c3ccc4c(c3)CCO4)o2)cc1	0	0	0	0	0	0	0	0	0	0
Cc1ccc(NC(=O)Nc2ccc(Cl)cc2)cc1-c1ccc(C(=O)Nc2ccncc2)cc1 [GSK1398472]	13	0	11	20	12	0	0	8	0	0
CCc1ccc(-c2ccc3c(c2)-c2n[nH]cc2S(=O)(=O)N3C)cc1	0	0	13	29	0	0	1	0	1	0
CS(=O)(=O)Cc1ccc(Nc2nccc(-c3c(-c4cccc(NC(=O)C5CCCCC5)c4)nn4ncccc34)n2)cc1 [GSK350559]	0	46	0	0	53	7	16	30	3	29
COc1ccc2cc(-c3nc(-c4ccccc4C(C)C)[nH]c3-c3ccncc3)ccc2c1 [SB-660566]	0	0	0	0	78	0	0	0	0	7
Cc1ccc(NC(=O)c2ccc(Cl)cc2)cc1-c1ccc(C(=O)Nc2ccncc2)cc1 [GSK1398467]	0	0	0	0	19	0	0	0	0	13
NS(=O)(=O)c1cccc(N/C=C2\C(=O)Nc3ccc(S(=O)(=O)Cc4c(Cl)cccc4Cl)cc32)c1 [GSK398099]	5	0	0	0	15	0	0	0	0	19
Cc1cnc(N)c(/C=C/c2cncc(C(=O)NCCc3ccc(Cl)cc3Cl)c2)c1.Cl [GSK190937]	0	0	0	0	0	0	0	0	24	24
CC(=O)c1c(C)c2cnc(Nc3ccn(C)n3)nc2n(C2CCCC2)c1=O	26	0	0	0	34	6	0	0	0	0
Cc1ccccc1-c1cc(-c2c[nH]nc2-c2ccccn2)ccn1 [GW680061]	0	0	0	0	0	1	0	0	0	0
Cc1nccc(-c2c(-c3ccc(F)cc3)ncn2CCCN2CCOCC2)n1.Cl [SB-282975]	39	27	0	27	32	42	2	26	0	19
Fc1ccc(-c2nn3cccc(F)c3c2-c2ccncc2)cc1 [GW475620]	0	0	12	3	16	0	0	1	0	3
CC(C)c1cc(-c2ccc3c(N)n[nH]c3c2)nc(N)n1 [GSK2250882]	4	0	0	0	14	0	0	0	8	60
COc1ccc(Nc2nccc(N3CCC(NC(=O)c4cc5ccccc5s4)C3)n2)cc1 (stereo not drawn) [GSK1379738]	7	0	0	0	4	6	0	0	0	17
CCn1c(-c2ccccc2)nc2cnccc21 [SB-733416]	0	9	5	3	28	0	0	0	0	11
Cc1ccc(NC(=O)Nc2ccccc2)cc1-c1ccc(C(=O)Nc2ccncc2)cc1 [GSK1398471]	10	0	0	6	13	4	0	20	0	33
O=C(Nc1n[nH]c2nc(-c3cccs3)c(Br)cc12)C1CC1 [SB-735297]	15	26	0	0	7	10	0	0	5	22
c1ccc(-c2ccnc3[nH]ccc23)cc1 [SB-693578]	10	18	25	0	6	48	0	0	0	0
CCn1c(-c2c(N)noc2C)nc2cnccc21 [SB-737856]	0	0	0	0	4	0	0	0	0	0
CS(=O)(=O)CCNCc1nc(-c2ccc3ncnc(Nc4ccc5c(cnn5Cc5ccccc5)c4)c3c2)cs1.Cl.Cl [GW569716]	0	3	0	0	0	0	0	0	0	14
CNc1nc(-c2ccc3c(N)n[nH]c3c2)cc(N2C[C@@H](C(=O)Nc3ccccc3)CC[C@H]2C)n1 [GSK2298859]	1	0	0	4	19	8	0	2	0	33

SMILES	%Inh [1] [%]	%Inh [2] [%]	%Inh [3] [%]	%Inh [4] [%]	%Inh [5] [%]	%Inh [6] [%]	%Inh [7] [%]	%Inh [8] [%]	%Inh [9] [%]	%Inh [10] [%]
COc1nccc(-c2c(-c3ccc(F)cc3)ncn2CCCN2CCOCC2)n1 [SB-282852]	0	13	0	0	30	0	0	0	0	0
COc1ccc(Nc2nccc(-c3ccc(NC(=O)c4cc5cc(F)ccc5[nH]4)cc3)n2)cc1 [GSK1229496]	1	0	0	0	0	0	0	0	7	10
Cc1cccc2c(-c3ccncn3)c(-c3ccc(F)cc3)nn12 [GW515532]	2	12	39	0	13	0	0	0	0	33
Cn1cnc2c(N)ncnc21 [SKF-97623]	0	0	27	0	0	0	0	0	0	0
COc1cccc(CNC(=O)NC2CCN(c3ccnc(Nc4ccc(F)cc4)n3)C2)c1 (stereo not drawn) [GSK1379723]	0	0	14	0	15	0	0	0	0	33
COC(=O)C(Cc1ccccc1)NC(=O)NC1CCN(c2ccnc(Nc3ccc(F)cc3)n2)C1 (stereo not drawn) [GSK1379714]	0	2	0	0	22	0	0	1	5	15
COC(=O)c1cccc(NC(=O)NC2CCN(c3ccnc(Nc4ccc(F)cc4)n3)C2)c1 (stereo not drawn) [GSK1379725]	0	0	0	2	0	0	0	0	0	23
COc1ccc(-c2coc3ccc(-c4nnc(C)o4)cc23)cc1	0	0	3	0	5	0	0	20	0	9
CNC(=O)c1ccc(C)c(-n2c(C)cc(OCc3ccc(F)cc3F)c(Br)c2=O)c1	0	0	0	0	0	0	0	0	0	14
COc1cccc(NC(=O)Nc2ccc(C)c(-c3ccc(C(=O)Nc4ccncc4)cc3)c2)c1 [GSK1398474]	11	0	0	10	7	13	3	31	0	31
CNc1cc(-c2ccc3c(N)n[nH]c3c2)nc(N)n1 [GSK2224810]	7	0	13	0	0	2	0	0	0	46
CCCCc1nn2ncccc2c1-c1ccnc(NC2CC2)n1 [GW684374]	2	0	0	0	0	9	0	0	0	12
O=C(Nc1n[nH]c2nc(-c3cccs3)c(Br)cc12)C1CCCC1 [SB-743341]	40	0	0	17	38	34	19	7	0	0
CN1c2ccc(-c3ccc(C(N)=O)cc3)cc2-c2[nH]ncc2S1(=O)=O	0	0	10	8	2	0	0	7	4	0
Cl.Cl.Cl.N#Cc1ccc(CCNc2nccc(-c3cccc(CN4CCNCC4)c3)n2)cc1 [GSK2137462]	10	0	2	0	6	12	0	15	2	21
Fc1ccc(-c2nc3n(c2-c2ccncc2)CCS3)cc1 [GI98581]	0	0	0	17	25	0	0	9	0	23
Nc1nccc(-c2c(-c3ccc(F)cc3)ncn2C2CCN(Cc3ccccc3)CC2)n1 [SB-219980]	28	2	24	6	0	38	0	0	11	0
O=C(Nc1n[nH]c2nc(-c3ccco3)c(Br)cc12)C1CCN(Cc2ccccc2)C1.O=C(O)[C@H](O)[C@@H](O)C(=O)O (stereo not drawn) [SB-742034]	24	18	9	52	8	11	0	0	17	28
COC(=O)c1cccc(NC(=O)NC2CCN(c3ccnc(Nc4ccc(OC)cc4)n3)C2)c1 (stereo not drawn) [GSK1379746]	0	9	0	0	7	0	0	0	0	0
CSc1ccc(-c2nc3n(c2-c2ccncc2)CCC3)cc1 [SKF-105561]	6	0	0	0	7	0	18	0	13	2
COc1ccc(Nc2nccc(NCCNC(=O)Nc3cc(C)ccc3C)n2)cc1 [GSK1379899]	0	0	0	0	27	0	0	0	0	34
